Screens from PubChem BioAssay.
Bead autofluor = flagged as autofluorescent in microsphere protease counterscreen. compound autofluorescence counterscreen, microsphere flow cytometry; stronger effect = higher value. fluorescence intensity (no concentration beside the values). 360,000 tested, 3.1% active; in the data active means fluorescence intensity above about 16000; inconclusive means no clear call, values can overlap the other calls
Anthrax LF prot = blocks Bacillus anthracis lethal factor protease | P15917 | multiplex microsphere protease cleavage assay, LF | inhibition, % at 10 µM | 360,000 tested, 0.12% active; further: plate controls were buffer without enzyme for full effect and enzyme alone for no effect
Target sequence (P15917 whole entry, looked up): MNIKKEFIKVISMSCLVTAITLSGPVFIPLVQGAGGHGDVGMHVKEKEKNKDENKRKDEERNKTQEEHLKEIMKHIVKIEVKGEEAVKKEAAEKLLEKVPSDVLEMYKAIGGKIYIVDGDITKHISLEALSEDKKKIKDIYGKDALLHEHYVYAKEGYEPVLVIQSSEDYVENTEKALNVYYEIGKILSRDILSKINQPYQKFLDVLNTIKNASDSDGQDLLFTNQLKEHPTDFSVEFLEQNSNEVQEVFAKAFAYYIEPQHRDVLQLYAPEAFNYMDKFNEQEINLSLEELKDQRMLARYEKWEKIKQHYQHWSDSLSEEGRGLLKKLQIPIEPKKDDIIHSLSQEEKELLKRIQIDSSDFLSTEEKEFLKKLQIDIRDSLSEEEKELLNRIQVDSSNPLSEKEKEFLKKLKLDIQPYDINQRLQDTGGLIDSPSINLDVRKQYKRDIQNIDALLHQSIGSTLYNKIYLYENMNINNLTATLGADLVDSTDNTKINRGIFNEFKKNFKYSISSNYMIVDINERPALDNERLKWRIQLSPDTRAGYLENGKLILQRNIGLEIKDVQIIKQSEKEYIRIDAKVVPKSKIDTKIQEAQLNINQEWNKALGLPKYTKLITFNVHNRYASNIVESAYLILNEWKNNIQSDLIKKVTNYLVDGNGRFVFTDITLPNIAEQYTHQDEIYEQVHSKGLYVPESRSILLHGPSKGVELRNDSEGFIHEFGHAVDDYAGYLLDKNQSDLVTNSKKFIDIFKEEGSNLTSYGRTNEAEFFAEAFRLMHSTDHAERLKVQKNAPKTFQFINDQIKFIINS
Mtb FBA inh = Mtb fructose-bisphosphate aldolase inhibition. purified M. tuberculosis FBA, fluorescence read-out. inhibition, % at 1 µM. 360,000 tested, 2.3% active. P9WQA3; in the data active means inhibition above about 27%;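 further: 0% = vehicle and 100% = reference inhibitor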
BoNT F protease = inhibitors of Botulinum neurotoxin F light chain protease; Multiplex microsphere protease cleavage assay, flow cytometry; inhibition, % at 10 µM; 360,000 tested, 0.22% active; in the data active means inhibition above about 35%, passing the limit was not always enough; inconclusive means no clear call, values can overlap the other calls; further: plate controls were buffer without enzyme for full effect and enzyme alone for no effect
GDH-TPI counter-1 = GDH-TPI coupled enzyme inhibition counter-screen; AID 588335; 360,000 tested, 1.2% active; GDH-TPI coupled enzyme counterscreen, NADH absorbance; inhibition, % at 4.8 µM; in the data active means inhibition above about 30%;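 further: 0% = DMSO wells and 100% = wells lacking the enzyme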
BoNT-A LC inh2 = BoNT A light chain protease inhibition. 360,000 tested, 0.17% active. multiplex microsphere protease substrate cleavage, flow cytometry. inhibition, % at 10 µM; further: plate controls were buffer without enzyme for full effect and enzyme alone for no effect
Mtb FBA confirm = Mtb FBA inhibition, confirmed; shares compounds with Mtb FBA inh; purified M. tuberculosis FBA, fluorescence read-out; inhibition, % at 1 µM; 5,600 tested, 78% active; AID 651616; in the data active means inhibition above about 27%;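 further: 0% = vehicle wells and 100% = reference inhibitor wells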
GDH-TPI counter-2 = GDH-TPI inhibition counter-screen for FBA inhibitors; shares compounds with Mtb FBA inh; 5,600 tested, 81% active; inhibition, % at 1 µM; GDH-TPI coupled enzyme counterscreen, fluorescence; AID 652141; in the data active means inhibition above about 10%
The depositor's hits bear a star; ? = inconclusive; . = no result given; + = active, no number. Compounds with a hit are over-represented: about 6.7% of the library has one in this group of screens. Unless noted, no stated cut-off is given here; in the data, active means inhibition above about 30%; inconclusive means no clear call, values can overlap the other calls; inactive means below that.

SMILES | Bead autofluor | Anthrax LF prot | Mtb FBA inh | BoNT F protease | GDH-TPI counter-1 | BoNT-A LC inh2 | Mtb FBA confirm | GDH-TPI counter-2
O=C(O)c1ccc(COc2ccc3c4c(c(=O)oc3c2)CCC4)o1 | 6949 | -3.0 | 34.1* | -1.0 | 21.9 | -1.1 | 95.4* | 63.8*
N#C/C(=C\c1cn(CCOc2ccccc2F)c2ccccc12)C(=O)NCc1cccs1 | 2181 | 0.1 | 2.5 | 0.8 | 6.9 | 0.2 | . | .
Cc1ccc(S(=O)(=O)N2CCC(C(=O)NCCCN3CCCC3=O)CC2)cc1 | 4105 | 0.7 | 0.1 | -5.2 | 1.3 | 0.4 | . | .
O=C(c1ccco1)n1nc(-c2ccccc2)nc1SCc1ccccc1 | ? | -7.8 | -0.3 | 3.9 | -5.3 | 0.0 | . | .
Cn1nc(-c2ccc(Cl)cc2)c2cc(C(=O)NCCCN3CCOCC3)sc21 | 5576 | -6.5 | 29.3* | 0.0 | 15.9 | -0.6 | 67.3* | 55.8*
COc1ccc(OC)c(NC(=O)c2cc3c(=O)n4ccccc4nc3n2C)c1 | 4166 | -7.1 | -2.7 | -8.6 | 5.7 | -1.3 | . | .
O=C(COC(=O)c1ccccc1NCCO)NCc1cccs1 | 7750 | -2.1 | 65.8* | -14.4 | 2.9 | -5.8 | 20.3 | 23.7*
CCOC(=O)c1ccc(C(=O)OCC)c(NC(=S)Nc2ccc([N+](=O)[O-])cc2OC)c1 | 2083 | -0.6 | 31.5* | 0.9 | 19.5 | 0.7 | -4.2 | -5.8
Oc1ccc(-c2nc3ccccc3s2)c(O)c1 | 4479 | -6.0 | 37.0* | 6.9 | 25.2 | -1.8 | 106.1* | 84.3*
CCOC(=O)c1nnn(-c2nonc2N)c1-c1ccc(C)cc1 | 3197 | -3.2 | 0.8 | 1.7 | -1.9 | 1.2 | . | .
COc1ccc(-c2[nH]c(-c3cc(OC)c4c(c3)OCO4)nc2-c2ccccc2)cc1 | 2140 | -1.1 | 61.5* | -8.8 | 15.1 | -1.1 | + | +
CCN1CCc2c(sc3c2c(NCc2ccco2)nc2nnnn23)C1 | 4609 | -15.9 | 64.2* | -64.0 | 7.5 | 2.6 | 8.7 | -2.2
O=C(N/N=C/c1cccc(F)c1)NC1CCCCC1 | 2653 | -1.5 | -0.2 | -1.8 | -1.9 | -0.1 | . | .
COc1ccc(-c2[nH]ncc2CN2CCC(OCc3ccccc3)CC2)c(F)c1 | 2634 | -2.6 | 3.0 | -9.9 | -8.0 | -1.2 | . | .
Cc1ccc(OCC(=O)Oc2ccc(C(C)C)cc2)cc1 | 3247 | -1.0 | 29.5* | 5.0 | -13.1 | 0.2 | 183.1* | 130.4*
COc1ccc(N=C2SC(C(N)=O)CC(=O)N2Cc2ccc3c(c2)OCO3)cc1 (stereo unspecified) | 4562 | 9.8 | 8.5 | ? | 8.7 | ? | . | .
O=C(N/N=C/c1c(F)c(F)c(F)c(F)c1F)c1ccc(Cn2cc(Br)cn2)o1 | 9619 | -2.8 | 0.6 | 12.1 | 3.6 | 2.4 | . | .
COc1ccc(C(=S)N2CCN(c3cccc(Cl)c3)CC2)c(OC)c1 | 4132 | -2.8 | 0.4 | -5.3 | -3.8 | -1.9 | . | .
O=C(N/N=C\c1ccc(-c2ccccc2[N+](=O)[O-])o1)C1COc2ccccc2O1 (stereo unspecified) | 2591 | -1.3 | 1.7 | -2.5 | 10.2 | -0.6 | . | .
CCCCn1nc2cc(C(=O)NC[C@@H]3CCCO3)ccc2c1OCC | 4003 | -2.2 | 62.7* | -9.0 | 4.9 | 0.1 | 124.5* | 95.2*
Cc1cc(=O)oc(C)c1C(=O)NCc1cccnc1 | 9532 | -15.1 | 1.6 | 30.3 | 27.5 | 28.5 | . | .
CCc1cc2c3c(c(=O)oc2cc1OCC(=O)OC)CCCC3 | 4001 | -4.6 | 53.7* | ? | 7.1 | -0.8 | 47.7* | 31.1*
S=C(N/N=C/c1ccccc1Cl)Nc1ccccc1 | 15988 | -2.8 | 0.9 | 2.7 | 29.1 | 2.1 | . | .
COc1ccccc1NC(=O)CN1CCC(c2nc3ccc(C)cc3[nH]2)CC1 | 5651 | -2.3 | -4.2 | -4.4 | -5.8 | -1.1 | . | .
COc1cc(C(=O)NCCCNc2nc3cc(C)c(C)cc3cc2C#N)cc(OC)c1OC | 3809 | 1.0 | 52.4* | -2.8 | 5.3 | 3.6 | 75.3* | 61.9*
SMILES | Bead autofluor | Anthrax LF prot | Mtb FBA inh | BoNT F protease | GDH-TPI counter-1 | BoNT-A LC inh2 | Mtb FBA confirm | GDH-TPI counter-2
OCCN(CCO)c1ccc2ccccc2c1 | 4314 | 1.8 | 109.4* | -2.5 | 2.2 | -0.3 | 33.2* | 27.4*
CCOC(=O)N1CCN(C(=O)c2cn(CC(C)C)c(=O)c3c2c2ccccc2n3C)CC1 | 9732 | -0.5 | 31.4* | 6.0 | 17.7 | 0.4 | 49.9* | 46.6*
COc1ccc(C(=O)NCc2cn3ccsc3n2)cc1OC | 6091 | -0.7 | 1.3 | 1.4 | 3.9 | 0.2 | . | .
CCOC(=O)c1cc2c(=O)n3ccccc3nc2n(C)c1=NC(=O)c1c(-c2c(F)cccc2Cl)noc1C | 5351 | 15.2 | 33.1* | -2.3 | -4.6 | 16.7 | 162.2* | 131.6*
COc1cccc(C(=O)N(CN2CCCC2=O)c2cccc(Cl)c2)c1 | 6225 | 10.4 | 2.1 | -7.9 | 6.4 | -0.9 | . | .
Cn1c(=O)c2c(nc(N/N=C/c3ccc(OC(=O)c4ccco4)cc3)n2Cc2ccccc2)n(C)c1=O | 9844 | -0.3 | -0.2 | 3.7 | 29.3 | 0.0 | . | .
CCOC(=O)Nc1cc2c(C)cc(=O)oc2cc1C | 2704 | 0.3 | 28.4* | 5.1 | 7.8 | 0.7 | 53.6* | 42.0*
COc1ccc(-c2cn3c(C)c(C(=O)Nc4cccc(C)n4)sc3n2)cc1 | 5192 | 2.1 | 1.9 | 5.0 | 11.6 | 2.2 | . | .
Cc1cc(C)c2cc(C#N)c(NCCNC(=S)NCCCN3CCOCC3)nc2c1 | 4570 | -0.6 | 23.5 | -1.1 | -1.3 | 1.1 | . | .
Cc1cc(-c2ccccc2)n2ncc(C#N)c2n1 | 4299 | 12.0 | 55.1* | 5.6 | 24.5 | 0.8 | -1.6 | -6.5
COc1ccc(-c2ccc(C(=O)NCc3ccncc3)c3occc23)c(C)c1 | 4100 | -5.6 | 110.6* | -0.2 | -8.0 | -0.2 | + | +
CCN(CC)S(=O)(=O)c1ccc(N(C)C)c(NC(=O)CC(NC(C)=O)c2ccccc2)c1 (stereo unspecified) | 4397 | -1.4 | 1.3 | -0.9 | 1.3 | -1.2 | . | .
CC(C)c1cc(Br)ccc1OCCN1C(=O)NC(C)(C)C1=O | 4450 | 0.6 | -1.1 | -4.4 | 12.3 | -0.8 | . | .
Cc1cc(=O)n2[nH]cc(C(=O)O)c2n1 | 4362 | -3.7 | 38.3* | -0.9 | 8.1 | 0.2 | 178.1* | 146.4*
O=C(CNc1ccccc1)N/N=C/c1c(O)ccc2ccccc12 | 3707 | -3.9 | 2.3 | 18.9 | 13.7 | 6.4 | . | .
O=C1CC(c2ccncc2)c2cc3c(cc2N1)OCO3 (stereo unspecified) | 4107 | 2.7 | 1.4 | ? | -0.4 | 0.3 | . | .
CCOc1c2ccc(C(=O)NCC34CC5CC(CC(C5)C3)C4)cc2nn1CC | 4001 | -2.7 | 39.4* | -3.1 | 8.4 | -0.9 | 0.6 | 5.9
CSc1nc(-c2ccccc2)c(-c2ccccc2)[nH]1 | 8910 | 1.2 | 49.5* | -13.0 | -5.5 | -1.3 | 7.4 | -4.2
CC(SCc1nc2sc3c(c2c(=O)[nH]1)CCCC3)C(=O)Nc1ccccn1 (stereo unspecified) | 5110 | -2.9 | 37.4* | 1.2 | 6.0 | 2.0 | 127.3* | 92.4*
